Measurements from PubChem BioAssay (Tox21).
Values joined by “and” are separate entries in the source; they are usually repeats but may differ in a detail not shown here. Equal values may be shown once. Records with an inconclusive call do not appear. A structure can be active in one record and inactive in another. Active and inactive are the calls of the source. Unless noted, calls come from the whole dose curve; as a rule, active = well fitted curve in the direction sought with a large enough effect in the repeat runs; inconclusive = weak or mixed curves; inactive = no such curve, though single readings can be large; an effect the other way counts as inactive or inconclusive.

What was measured:
[1] = qHTS assay to identify small molecule antagonists of the sonic hedgehog signaling (Shh) pathway (AID 1259369; calls by dose curve; note: nearly all actives have a fitted effect of over 45% in size; note: potency is the fitted concentration of half-maximal effect)
In short: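 Conditioned medium drives Shh signalling in 3T3Gli1-Luc cells; compounds in DMSO co-applied, 24hr at 37 C, then luciferase luminescence.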

[2] = target: Estrogen receptor beta (Homo sapiens) (UniProt Q92731); test: qHTS assay to identify small molecule agonists of the estrogen receptor beta (ER-beta) signaling pathway (AID 1259377; active = well fitted activation curve with a large enough effect in the signal ratio in the repeat runs, not every such curve was filed as active; the % refers to the signal ratio)
Estrogen receptor beta (Homo sapiens), sequence (Q92731 whole entry, looked up): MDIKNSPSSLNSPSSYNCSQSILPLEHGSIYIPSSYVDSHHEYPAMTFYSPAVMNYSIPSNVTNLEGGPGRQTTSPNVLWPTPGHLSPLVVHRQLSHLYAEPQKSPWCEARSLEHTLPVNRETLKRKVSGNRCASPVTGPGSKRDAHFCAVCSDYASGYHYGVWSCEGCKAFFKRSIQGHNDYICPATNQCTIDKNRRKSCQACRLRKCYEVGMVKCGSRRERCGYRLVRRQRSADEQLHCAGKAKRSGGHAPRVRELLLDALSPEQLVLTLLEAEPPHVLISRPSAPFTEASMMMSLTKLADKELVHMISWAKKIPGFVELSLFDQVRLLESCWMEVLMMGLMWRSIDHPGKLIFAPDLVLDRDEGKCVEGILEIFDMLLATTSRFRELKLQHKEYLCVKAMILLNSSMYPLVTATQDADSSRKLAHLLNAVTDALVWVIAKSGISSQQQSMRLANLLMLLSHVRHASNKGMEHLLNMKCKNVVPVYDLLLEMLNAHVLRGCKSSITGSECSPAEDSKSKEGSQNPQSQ
In short: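 Read-out: beta-lactamase FRET fluorescence. Cell line: ER-beta-UAS-bla HEK293T in 2% charcoal-stripped FBS. Exposure: 16 hr at 37C. Substrate step: 2 h at room temperature.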

[3] = target: Estrogen receptor beta (Homo sapiens) (UniProt Q92731); test: qHTS assay to identify small molecule antagonists of the estrogen receptor beta (ER-beta) signaling pathway (AID 1259378; active = well fitted inhibition curve with a large enough effect in the signal ratio in the repeat runs, not every such curve was filed as active; the % refers to the signal ratio)
In short: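 ER-beta-UAS-bla HEK293T cells in 2% charcoal-stripped FBS medium treated with compound plus 1nM final 17-beta-estradiol for 16 hr at 37C. Beta-lactamase reporter read by FRET substrate fluorescence after 2 hours at room temperature.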

[4] = qHTS assay to identify small molecule agonists of the androgen receptor (AR) signaling pathway in the presence of an antagonist - cell viability counter screen (AID 1259379);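 note: MDA-kb2 human breast cancer cells carrying an MMTV luciferase reporter; series mostly up to about 92 µM; nearly all actives have a fitted effect of over 25% in size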
In short: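 A CellTiter-Fluor read-out measured viability of MDA-kb2 reporter cells (MMTV promoter with AR and GR response elements). Treatment: nilutamide 3.0uM final with compounds at 15 concentrations, 16 hr, 37C, 0% CO2.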

[5] = qHTS assay to identify small molecule agonists of the estrogen receptor beta (ER-beta) signaling pathway - cell viability counter screen (AID 1259380); note: nearly all actives have a fitted effect of over 30% in size; note: potency is the fitted concentration of half-maximal effect
In short: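 Cells used were ER-beta-UAS-bla HEK293T in medium with 2% charcoal-stripped FBS. They were treated for 16 hr at 37C. Viability came from CellTiter-Glo luminescence.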

[6] = qHTS assay to identify small molecule antagonists of the estrogen receptor beta (ER-beta) signaling pathway - cell viability counter screen (AID 1259382); note: series mostly up to about 92 µM; nearly all actives have a fitted effect of over 55% in size
In short: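 Agonist-stimulated (1nM E2) ER-beta-UAS-bla HEK293T cells are incubated with library compounds for 16 hr at 37C. Cell viability is then assessed in the reporter-assay wells by adding CellTiter-Glo and reading luminescence after 30 min.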

[7] = qHTS assay to identify small molecule agonists or antagonists of the thyroid stimulating hormone receptor (TSHR) signaling pathway - wild type cell line counter screen (AID 1259384; calls by dose curve)
In short: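 Wild-type Hek293 cells, 800/well, 18 h at 37C, then compound with Ro20-1724 for 30 min RT. cAMP by HTRF (cAMP-d2/anti-cAMP cryptate), 1 h RT, fluorescence read. 15 concentrations, triplicates.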

[8] = target: Thyrotropin receptor (Homo sapiens) (UniProt P16473); test: qHTS assay to identify small molecule antagonists of the thyroid stimulating hormone receptor (TSHR) signaling pathway (AID 1259385; calls by dose curve; note: nearly all actives have a fitted effect of over 20% in size)
Thyrotropin receptor (Homo sapiens), sequence (P16473 whole entry, looked up): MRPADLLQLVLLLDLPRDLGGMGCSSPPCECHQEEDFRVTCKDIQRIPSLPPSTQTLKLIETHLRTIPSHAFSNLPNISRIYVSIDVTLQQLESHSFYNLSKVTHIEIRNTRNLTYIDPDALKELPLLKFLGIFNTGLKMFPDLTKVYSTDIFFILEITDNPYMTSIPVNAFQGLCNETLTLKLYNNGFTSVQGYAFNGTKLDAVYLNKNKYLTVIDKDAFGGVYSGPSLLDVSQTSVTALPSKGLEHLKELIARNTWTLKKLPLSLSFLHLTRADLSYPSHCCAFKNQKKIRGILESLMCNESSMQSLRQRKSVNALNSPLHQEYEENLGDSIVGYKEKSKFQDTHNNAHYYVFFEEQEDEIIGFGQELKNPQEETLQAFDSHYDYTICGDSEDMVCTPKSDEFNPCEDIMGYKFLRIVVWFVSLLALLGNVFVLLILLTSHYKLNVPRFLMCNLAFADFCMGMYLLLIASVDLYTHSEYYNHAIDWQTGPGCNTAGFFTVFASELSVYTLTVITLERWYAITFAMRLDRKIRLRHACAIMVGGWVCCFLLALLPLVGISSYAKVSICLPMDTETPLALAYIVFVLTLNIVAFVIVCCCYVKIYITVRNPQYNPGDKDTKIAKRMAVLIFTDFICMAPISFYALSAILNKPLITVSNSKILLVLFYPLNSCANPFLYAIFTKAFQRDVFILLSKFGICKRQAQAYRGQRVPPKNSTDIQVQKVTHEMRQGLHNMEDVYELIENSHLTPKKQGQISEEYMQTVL
In short: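 TSHR-HEK293 cells (800/well) plated 18 h, then compounds with Ro20-1724 and TSH at 1.5 ng/mL final, 30 min at room temperature. cAMP quantified by HTRF (cAMP-d2/anti-cAMP-cryptate, 1 h); 15 concentrations in triplicate.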

[9] = qHTS assay to identify small molecule agonists of the estrogen receptor alpha (ER-alpha) signaling pathway in the presence of an antagonist - cell viability counter screen (AID 1259386);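 note: series mostly up to about 92 µM; cells exposed to compounds for 22 h at 37 °C before the viability read; nearly all actives have a fitted effect of over 30% in size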
In short: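 ICI-182,780 at 10.0nM final accompanies the compound titration (15 concentrations, 22hr, 37C) on VM7Luc4E2 cells. The CellTiter-Fluor fluorescence readout runs in the same wells as the luciferase assay.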

[10] = target: Progesterone receptor (Homo sapiens) (UniProt P06401); test: qHTS assay to identify small molecule agonists of the progesterone receptor (PR) signaling pathway (AID 1346784; calls by dose curve; note: nearly all actives have a fitted effect of over 30% in size)
Progesterone receptor (Homo sapiens), sequence (P06401 whole entry, looked up): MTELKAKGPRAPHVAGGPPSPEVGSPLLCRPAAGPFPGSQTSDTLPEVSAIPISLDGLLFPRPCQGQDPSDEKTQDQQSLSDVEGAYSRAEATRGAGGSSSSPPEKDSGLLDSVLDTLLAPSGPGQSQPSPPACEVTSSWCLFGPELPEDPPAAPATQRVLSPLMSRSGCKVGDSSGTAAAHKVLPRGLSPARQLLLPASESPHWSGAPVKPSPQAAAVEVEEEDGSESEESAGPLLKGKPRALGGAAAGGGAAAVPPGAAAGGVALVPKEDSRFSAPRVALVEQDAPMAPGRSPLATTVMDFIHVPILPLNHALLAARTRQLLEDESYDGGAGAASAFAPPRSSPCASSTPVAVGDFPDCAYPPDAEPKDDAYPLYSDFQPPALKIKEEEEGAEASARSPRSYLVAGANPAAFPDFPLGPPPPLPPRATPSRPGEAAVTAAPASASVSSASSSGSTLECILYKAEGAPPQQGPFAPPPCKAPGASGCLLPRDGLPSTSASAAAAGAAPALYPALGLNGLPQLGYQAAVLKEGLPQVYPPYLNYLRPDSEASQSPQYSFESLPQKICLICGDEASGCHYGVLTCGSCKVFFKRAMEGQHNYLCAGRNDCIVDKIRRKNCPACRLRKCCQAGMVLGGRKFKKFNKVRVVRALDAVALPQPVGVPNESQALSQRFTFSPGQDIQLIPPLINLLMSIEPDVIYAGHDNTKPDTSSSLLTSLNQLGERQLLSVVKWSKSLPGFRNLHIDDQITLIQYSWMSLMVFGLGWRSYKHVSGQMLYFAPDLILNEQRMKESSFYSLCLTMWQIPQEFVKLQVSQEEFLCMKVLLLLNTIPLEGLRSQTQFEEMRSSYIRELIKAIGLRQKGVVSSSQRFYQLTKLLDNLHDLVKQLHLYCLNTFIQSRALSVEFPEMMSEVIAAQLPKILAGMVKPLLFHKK
In short: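 Compounds were tested for PR agonism in HEK 293T cells bearing a beta-lactamase gene under UAS control. Treatment lasted 16 hr at 37C; signal came from fluorescence of a FRET substrate.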

[11] = target: Progesterone receptor (Homo sapiens) (UniProt P06401); test: qHTS assay to identify small molecule antagonists of the progesterone receptor (PR) signaling pathway (AID 1346795; active = well fitted inhibition curve with a large enough effect in the signal ratio in the repeat runs, not every such curve was filed as active; the % refers to the signal ratio)
In short: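 In HEK293T cells bearing the PR-UAS-bla reporter, compound effects on promegestone-driven (1 nM) beta-lactamase expression are assessed after 16 hr using a fluorescent FRET substrate incubated 2 hr at room temperature.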

[12] = qHTS assay to identify small molecule antagonists of the progesterone receptor (PR) signaling pathway - cell viability counter screen (AID 1346798); note: series mostly up to about 92 µM; nearly all actives have a fitted effect of over 50% in size
In short: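 Following a 4 hr attachment, PR-UAS-bla HEK293T cells in charcoal-stripped FBS medium were exposed to compounds with R5020 for 16 hr; CellTiter-Glo was added and luminescence read after 30 min at room temperature.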

[13] = qHTS assay to identify small molecule agonists of the progesterone receptor (PR) signaling pathway - cell viability counter screen (AID 1346799; calls by dose curve; note: nearly all actives have a fitted effect of over 45% in size)
In short: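 Here, 3,000 PR-UAS-bla HEK293T cells per well were treated with compounds for 16 hr after a 6 hr preincubation at 37C and 5% CO2; cell viability is the CellTiter-Glo luminescence signal.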

[14] = qHTS assay to identify small molecule antagonists of the TGF-beta/Smad signaling pathway - cell viability counter screen (AID 1346824); note: nearly all actives have a fitted effect of over 50% in size
In short: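 SBE-bla HEK 293T cells, incubated overnight, then compound plus 0.25 ng/mL TGF-beta1 (stock added) for 5 hr at 37 C. Viability was read in the same wells by CellTiter-Glo luminescence after 30 min at room temperature.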

[15] = qHTS assay to identify small molecule agonists of the TGF-beta/Smad signaling pathway - cell viability counter screen (AID 1346829); note: top concentration of the series differs between compounds; nearly all actives have a fitted effect of over 45% in size
In short: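 Compound-treated SBE-bla HEK 293T cells (5 hr, 37 C) were assessed for viability with CellTiter-Glo in parallel with the reporter read.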

[16] = qHTS assay to identify small molecule agonists of the TGF-beta/Smad signaling pathway (AID 1346859; active = well fitted activation curve with a large enough effect in the signal ratio in the repeat runs, not every such curve was filed as active; the % refers to the signal ratio; note: series mostly up to about 77 µM)
In short: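 Each well held 4,000 SBE-bla HEK 293T cells incubated overnight before compound addition; 5 hr later the cleavable FRET substrate went on for 2 hr at room temperature, and fluorescence was read at two emissions.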

[17] = target: Thyrotropin-releasing hormone receptor (Homo sapiens) (UniProt P34981); test: qHTS assay to identify small molecule antagonists of the thyrotropin-releasing hormone receptor (TRHR) signaling pathway (AID 1346877; active = well fitted inhibition curve with a large enough effect in the repeat runs, not every such curve was filed as active; note: series mostly up to about 51 µM)
Thyrotropin-releasing hormone receptor (Homo sapiens), sequence (P34981 whole entry, looked up): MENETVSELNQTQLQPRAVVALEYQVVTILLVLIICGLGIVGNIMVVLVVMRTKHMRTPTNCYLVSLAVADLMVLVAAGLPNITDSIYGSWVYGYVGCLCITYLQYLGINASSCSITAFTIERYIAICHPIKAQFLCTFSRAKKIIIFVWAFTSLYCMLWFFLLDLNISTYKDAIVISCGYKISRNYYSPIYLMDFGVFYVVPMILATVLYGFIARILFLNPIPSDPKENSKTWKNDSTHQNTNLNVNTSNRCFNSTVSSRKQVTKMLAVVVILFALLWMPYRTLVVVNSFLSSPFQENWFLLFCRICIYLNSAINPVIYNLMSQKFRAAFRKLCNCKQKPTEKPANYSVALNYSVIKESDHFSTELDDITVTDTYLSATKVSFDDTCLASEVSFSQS
In short: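 Screening used HEK293 cells engineered with TRHR, with a brief 5 min room-temperature compound exposure preceding addition of TRH to 1 nM. The read-out was kinetic calcium-dye fluorescence, concentration-response from 15 doses in triplicate.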

[18] = target: Thyrotropin-releasing hormone receptor (Homo sapiens) (UniProt P34981); test: qHTS assay to identify small molecule agonists of the thyrotropin-releasing hormone receptor (TRHR) signaling pathway (AID 1346891; calls by dose curve; note: series mostly up to about 58 µM)
In short: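 Screening of agonists relied on calcium signalling in HEK293 cells expressing human TRHR: dye loading 2 h at 37 °C preceded compound addition and a 3-min fluorescence time course.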

[19] = target: Estrogen receptor (Homo sapiens) (UniProt P03372); test: qHTS assay to identify small molecule agonists of the estrogen receptor alpha (ER-alpha) signaling pathway in the presence of an antagonist (AID 1259383; calls by dose curve; note: nearly all actives have a fitted effect of over 15% in size; note: potency is the fitted concentration of half-maximal effect; for activation: top concentration of the series differs between compounds)
Estrogen receptor (Homo sapiens), sequence (P03372 whole entry, looked up): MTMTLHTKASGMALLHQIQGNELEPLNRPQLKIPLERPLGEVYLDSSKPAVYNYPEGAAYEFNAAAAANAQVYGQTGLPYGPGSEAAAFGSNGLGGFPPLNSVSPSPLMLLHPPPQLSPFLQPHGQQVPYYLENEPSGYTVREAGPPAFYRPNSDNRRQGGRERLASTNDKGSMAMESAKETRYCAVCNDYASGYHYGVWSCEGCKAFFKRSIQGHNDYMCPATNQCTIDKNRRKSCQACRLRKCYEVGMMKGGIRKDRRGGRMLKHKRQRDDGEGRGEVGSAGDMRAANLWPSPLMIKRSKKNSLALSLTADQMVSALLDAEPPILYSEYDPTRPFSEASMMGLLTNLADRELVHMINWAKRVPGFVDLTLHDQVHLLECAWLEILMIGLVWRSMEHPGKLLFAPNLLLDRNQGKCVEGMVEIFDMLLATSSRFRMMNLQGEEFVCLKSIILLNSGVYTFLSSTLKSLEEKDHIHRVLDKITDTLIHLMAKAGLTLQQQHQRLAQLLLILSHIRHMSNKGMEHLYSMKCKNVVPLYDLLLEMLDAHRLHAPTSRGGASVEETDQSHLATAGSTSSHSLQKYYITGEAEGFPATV
In short: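 Using VM7Luc4E2 cells seeded 24hr before treatment, antagonist ICI-182,780 (10.0nM final) was added, followed by compounds at 15 concentrations. Plates incubated 22hr; ONE-Glo luminescence quantified reporter activity.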

Measured: Potency

Cc1cccc(C)c1[N+](=O)[O-]
inactive and 24.3 µM (active): [1]
not listed: [19]
inactive: all other assays above

CCCCCCCC(=O)O
26.3 µM (active) and inactive: [19]
not listed: [7] | [8] | [17] | [18]
inactive: all other assays above

COC(=O)/C=C\C(=O)OC
not listed: [19]
inactive: all other assays above

C[n+]1ccn(CCO)c1
not listed: [7] | [8] | [17] | [19]
inactive: all other assays above

COc1ccc(N)c(OC)c1
inactive and 54.5 µM (active): [5]
active: [1] 9.31 µM
not listed: [2] | [3] | [17] | [18]
inactive: all other assays above

C=CC(=O)NCOCCCC
not listed: [7] | [8] | [17]
inactive: all other assays above
